DT40 TDP1 CPT – growth inhibition of DT40 Tdp1-/-;hTDP1 cells with camptothecin (screen for TDP1 inhibitors) | chicken DT40 Tdp1-/-;hTDP1 cells + 20 nM CPT, ATP luminescence, 48 h | Potency, µM (titrated, usually from 46.2 µM), for the others: at the highest dose activity change, negative = growth inhibition, actives largely listed as inhibitors | 420,000 compounds, 12% hits | AID 686979; also: nearly all actives have a fitted effect of over 55% in size
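Chicken DT40 Tdp1-/- cells stably complemented with human TDP1 were seeded at 400 cells/well in medium containing 20 nM camptothecin, exposed to pin-transferred compounds, and grown at 37 °C for at least 48 hr. Viability was read as ATP luminescence.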
HT1080-NT tox – kills 2HG-producing HT-1080-NT fibrosarcoma cells; HT-1080-NT fibrosarcoma viability, CellTiter-Glo ATP luminescence, 48 h; Potency, µM (highest dose often 46.1 µM), for the others: at the highest dose activity, negative = less viability, most hits filed as cytotoxic; 360,000 compounds, 1.6% hits;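 also: NT is the 2HG producing partner of a matched IDH1 knockdown line; 0% = DMSO-treated cells and -100% = media-only wells without cells; nearly all actives have a fitted effect of over 55% in size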
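HT-1080-NT; 750 cells/well; 5% FBS RPMI; 48 h compound, 37 degrees C; CellTiter-Glo luminescence; curve fitting and curve-class assignment.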
KB-V1 cytotox – kills drug-selected multidrug resistant KB-V1 cells; KB-V1 MDR cells viability, CellTiter-Glo, 72 h; Potency, µM (series often up to 46.1 µM), usual class: cytotoxic; 400,000 compounds, 3.4% hits; also: nearly all actives have a fitted effect of over 60% in size
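Potencies derive from concentration-effect curves fitted to normalized luminescence (CellTiter-Glo) of KB-V1 cells treated for 72 h at 37 degrees C in phenol-red-free DMEM containing 10% FBS.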
HT1080 IDH1KD tx – toxicity to HT-1080 IDH1 knockdown cells (counter line); HT-1080 IDH1 knockdown viability, ATP luminescence, 48 h; Potency, µM (highest dose often 46.1 µM), for inactives: at the highest dose activity, negative = toxicity, hits mostly cytotoxic; 360,000 compounds, 2% hits; AID 686971;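 also: 0% = DMSO wells and -100% = cell-free medium wells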
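HT-1080-IDH1KD cells (IDH1 knocked down), 750/well in RPMI with 5% FBS, treated with compound 48 h at 37 degrees C. Viability by CellTiter-Glo luminescence, normalised to DMSO and no-cell wells; concentration-response curves classed.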
KB-3-1 tox – kills parental KB-3-1 adenocarcinoma cells; 400,000 compounds, 1.4% hits; KB-3-1 viability, CellTiter-Glo ATP luminescence, 72 h; Potency, µM (top dose mostly 46.1 µM), hits mostly cytotoxic; also: nearly all actives have a fitted effect of over 60% in size
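Using CellTiter-Glo luminescence, growth of non-resistant KB-3-1 adenocarcinoma cells is assessed 72 h after pin-tool compound addition at 37 °C. Normalized responses across the concentration series yield fitted curves.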
DT40 TDP1 no CPT – qHTS for Inhibitors of human tyrosyl-DNA phosphodiesterase 1 (TDP1): qHTS in cells in absence of CPT. DT40 Tdp1-/- hTDP1 cells, no CPT, ATP luminescence, 48 h. Potency, µM (series often up to 46.2 µM), for inactives: at the top dose activity change, negative = growth inhibition, actives largely listed as inhibitors. 420,000 compounds, 15% hits. AID 686978, 2013; also: nearly all actives have a fitted effect of over 55% in size
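Cells were dispensed at 400 per well, compounds added by pin tool, plates incubated ≥48 hr at 37 °C, then CellTiter-Glo added for 30 min at room temperature before luminescence reading. Line: DT40 Tdp1-/- complemented with hTDP1; camptothecin omitted.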
Numbers without * were called inactive; i = inactive; ? = inconclusive; . = no result shown; [ ] = another dose, or the depositor's remark. This is a sample that favours compounds with a hit; in the whole collection about 19% have one here. Calls follow the shape of the dose curve; as a rule, active = well fitted curve in the direction sought with a large enough effect; inconclusive = small, poorly fitted or top-dose-only effect, or another doubt; inactive = no such curve, though single readings can be large; an effect the other way counts as inactive or inconclusive. Unless noted, % is scaled to controls: 0 for no effect and ±100 for the full control effect; potency is read from the fitted curve at half-maximal effect.

SMILES | DT40 TDP1 CPT | HT1080-NT tox | KB-V1 cytotox | HT1080 IDH1KD tx | KB-3-1 tox | DT40 TDP1 no CPT
Cc1ccc2nc(/C(C#N)=C/c3ccc(-c4ccc(F)cc4F)o3)[nH]c2c1 | 2.91µM* | . | i | . | i | 5.17µM*
COc1ccc2[nH]c3c(c2c1)CCN1C(=O)C(CC(=O)NC/C=C(\C)CCC=C(C)C)C[C@H](C(=O)N2CCOCC2)[C@@]31CCC1CCCC1 (stereo partly specified) | 14.6µM* | 2.6% | i | 12.0% | i | 20.6µM*
CCc1ccc(CNC(=O)c2ccc3c(c2)nc2n3CCC(C)C2)cc1 (stereo unspecified) | -28.4% | . | . | . | . | ?
O=C(CN1c2ccccc2Sc2ccccc21)NNC(=O)Nc1cccc(Cl)c1 | 23.1µM* | 18.4µM* | i | 11.6µM* | ? | 10.3µM*
O=C(NC1CCCCC1)N(c1ccccc1)c1nnc(-c2cccc([N+](=O)[O-])c2)s1 | 25.9µM* | -8.0% | i | 8.5% | i | 11.6µM*
CN(C)S(=O)(=O)Oc1cccc(C(=O)Nc2ccc(Cl)c(Cl)c2)c1 | 7.31µM* | ? | i | ? | i | 10.3µM*
COCC(=O)N1CCC2(CC1)CN(c1ccncc1)C2 | 4.9% | . | . | . | . | 3.9%
COc1ccc(/C=C2\SC(=S)N(CCCC(=O)N3CCN(C)CC3)C2=O)cc1 | ? | 25.9µM* | i | 16.4µM* | i | ?
Cc1cc(NC(=O)CSc2nc(C3CC3)nc3sc4c(c23)CCC(C)C4)no1 (stereo unspecified) | 16.4µM* | -1.9% | i | 0.9%[9.24 µM] | i | 18.4µM*
COc1ccc(-n2c(-c3ccco3)nc3c(cnn3-c3ccccc3C)c2=O)cc1 | ? | 4.3% | ? | 3.8% | i | 23.1µM*
Nc1c(C(=O)Nc2ccccc2)sc2nc3c(c(-c4ccco4)c12)CCCC3 | ? | -25.0% | i | ? | i | ?
O=C(C[C@H]1C(=O)N(Cc2ccccc2)C[C@@H]1Cc1ccccc1)Nc1ccccc1 | 12.6µM* | 5.8% | ? | 10.2% | ? | 11.2µM*
Cc1cc(NC(=O)CN(c2cccc(C)c2C)S(=O)(=O)c2ccccc2)ccc1Br | 18.4µM* | . | i | . | i | 16.4µM*
Cc1cc(Br)ccc1NC(=O)COc1cc(=O)n(C)c2ccccc12 | ? | . | i | . | i | ?
O=C(Nc1ccc(-c2nc3cc(NC(=O)c4ccc(Cl)cc4)ccc3o2)cc1)c1ccc(Cl)cc1 | -0.4% | . | i | . | i | 4.11µM*
N#Cc1nc(COc2cccc(Cl)c2)oc1N1CCN(c2ccccc2)CC1 | ? | 3.0% | i | 3.4% | i | ?
COCCN1C(=O)/C(=C/c2ccc(OCc3ccc(C(=O)O)cc3)c(OC)c2)SC1=Nc1ccccc1 | 23.1µM* | -22.0% | 20.6µM* | -17.0% | i | 20.6µM*
CCOc1cc2[nH]c(=S)n(Cc3ccc(C(=O)NCCCN(CC)CC)cc3)c(=O)c2cc1OCC | ? | ? | ? | ? | i | ?
CCOC(=O)C1=C(CNCc2ccc(C)cc2)NC(=O)NC1c1cc(C)ccc1C (stereo unspecified) | 20µM* | 0.8% | i | -10.4% | i | ?
Cc1cc(C)c2[nH]c(=O)c(CN(Cc3cccs3)C(=S)NCC3CCCO3)cc2c1 (stereo unspecified) | ? | -1.4% | ? | -2.8% | i | 20.6µM*
CN(C)CCN(C(=O)c1ccco1)c1nc2c(F)cc(F)cc2s1 | ? | . | i | . | i | ?
Cc1ccc(Cn2ccsc2=NC(=O)COC(=O)c2ccc(NC(=O)CC#N)cc2)cc1 | ? | -7.5% | i | -8.1% | ? | 16.4µM*
c1cncc(-c2nccc(-n3ccnc3)n2)c1 | -6.6% | . | . | . | . | -24.9%
CCOc1ccc(NCc2nnc(SCC(=O)Nc3nc(-c4ccccc4)cs3)n2-c2ccccc2)cc1 | ? | -25.1% | i | -28.9% | ? | 23.1µM*
NC(N)=NCCN1CCCCCCC1 | ? | . | . | . | . | -27.3%
SMILES | DT40 TDP1 CPT | HT1080-NT tox | KB-V1 cytotox | HT1080 IDH1KD tx | KB-3-1 tox | DT40 TDP1 no CPT
Cc1c(CN2CCc3c([nH]c4ccccc34)C2C2CCCCC2)cnn1C (stereo unspecified) | -3.0% | -3.1% | i | -14.5% | i | 16.4µM*
Clc1nc2c(-c3ccccc3)nnn2c2ccccc12 | 2.59µM* | -17.2% | i | -26.4% | ? | 3.26µM*
CCOc1ccccc1C1C(C(=O)OC)=C(N)OC2=C1C(=O)CCC2 (stereo unspecified) | -19.5% | -0.2% | i | 5.1% | i | -11.2%
CNC(=O)CSc1nc(N)c2c3c(sc2n1)CCC3 | 2.1% | 11.5% | 20.6µM* | -23.1% | i | 1.5%
CCOc1ccc2oc(=O)cc(CN3CCN(c4ccc(Cl)cc4)CC3)c2c1 | 23.1µM* | . | . | . | . | 25.9µM*
COc1ccccc1-n1c2nc3ccccc3nc2c2c(=O)n(-c3cc(C)cc(C)c3)cnc21 | 3.66µM* | 6.0% | ? | -1.1% | i | ?
CCNC(=O)C1(C)CCN(C(=O)c2cc(OC)c(OC)c(OC)c2)C1 (stereo unspecified) | -6.3% | 3.0% | i | 17.3% | i | 14.7%
O=C(Nc1ccc(Oc2ccccc2)cc1)c1csc([C@@H]2C[C@H](O)[C@@H](CO)O2)n1 | ? | ? | i | 2.59µM* | i | ?
S=C(Nc1ccccc1)N1CCn2c1nc1ccccc12 | -8.8% | 1.41µM* | i | ? | i | -1.6%
O=C(c1cc(Cl)cc(Cl)c1)N1CCC2CC1c1cc(-c3ccc4c(c3)OCO4)ccc12 (stereo unspecified) | ? | 5.2% | i | 5.5% | i | ?
O=C(NCc1cccnc1)C(=O)NCC(c1cccnc1)N1CCN(c2ccccc2F)CC1 (stereo unspecified) | ? | . | i | . | i | ?
CC(C)CC(NC(=O)OC(C)(C)C)c1cn([C@@H](CCCCNC(=O)OC(C)(C)C)C(=O)N2CCN(C(=O)OC(C)(C)C)CC2)nn1 (stereo partly specified) | 5.8µM* | -5.9% | i | -6.0% | i | 3.66µM*
O=C(CCCCn1c(=O)[nH]c2ccccc2c1=O)NCCc1c[nH]c2ccccc12 | -8.5% | -1.4% | i | -5.1% | i | -21.4%
O=S(=O)(Nc1ccc(Br)cc1F)c1ccc2nc(-c3ccccc3)[nH]c2c1 | -21.4% | . | i | . | i | ?
